The text below walks through data of article PMC5700166.

Residue numbers refer to the chain shown, from its start.

Holding throughout (assay): protein-binding microarray (PBM); PBM: ~300 nM protein, 6 mM HEPES pH 7.8, 80 mM KCl, 0.5 mM EDTA, 0.5 mM EGTA, 6% glycerol, 35 ng/ul poly-dIdC, 1% milk, 1 h, room temperature; Ap Aiptasia and Nv Nematostella (sea anemones) / Co Capsaspora / Aq Amphimedon (sponge) / Dm Drosophila / Hu human; RHD is the Rel homology domain; high values mean tight binding
Settings in all cases: dsDNA, one strand shown

Assay [1] deals with T1, GST-Ap-NF-kB RHD (Exaiptasia pallida (Aiptasia), UniProt A0A913YAJ5 2-422).
T1 sequence: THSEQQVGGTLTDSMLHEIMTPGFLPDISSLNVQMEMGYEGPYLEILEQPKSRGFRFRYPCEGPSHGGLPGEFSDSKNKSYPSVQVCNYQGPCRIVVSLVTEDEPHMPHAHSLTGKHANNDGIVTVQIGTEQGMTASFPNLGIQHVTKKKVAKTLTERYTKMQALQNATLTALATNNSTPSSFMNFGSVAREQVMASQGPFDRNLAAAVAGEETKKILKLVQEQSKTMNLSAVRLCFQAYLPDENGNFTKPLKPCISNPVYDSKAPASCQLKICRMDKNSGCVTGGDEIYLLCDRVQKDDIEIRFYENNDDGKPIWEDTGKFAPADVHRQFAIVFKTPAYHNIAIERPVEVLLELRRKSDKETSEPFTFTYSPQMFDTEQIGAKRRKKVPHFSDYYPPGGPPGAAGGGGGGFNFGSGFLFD

Assay [2] deals with T2, GST-Nv-NF-kB (Cys allele) (Nematostella vectensis, UniProt E5G601 2-411).
T2 sequence: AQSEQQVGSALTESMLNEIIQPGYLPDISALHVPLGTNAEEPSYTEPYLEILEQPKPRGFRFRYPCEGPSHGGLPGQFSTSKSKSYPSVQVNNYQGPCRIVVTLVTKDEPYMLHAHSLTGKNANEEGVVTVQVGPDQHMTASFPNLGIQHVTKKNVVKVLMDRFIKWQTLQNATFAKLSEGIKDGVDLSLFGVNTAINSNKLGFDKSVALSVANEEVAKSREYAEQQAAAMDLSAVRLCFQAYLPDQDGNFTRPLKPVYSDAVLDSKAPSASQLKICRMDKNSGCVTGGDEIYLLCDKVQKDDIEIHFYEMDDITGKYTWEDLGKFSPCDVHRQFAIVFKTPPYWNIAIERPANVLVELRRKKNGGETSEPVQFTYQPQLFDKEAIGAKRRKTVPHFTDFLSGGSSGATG

The target of assay [3] is T3, GST-Nv-NF-kB (Ser allele) (Nematostella vectensis, UniProt A7UNT2 2-411).
T3 sequence: T2 sequence with Q21R, C66S, S207N, E215Q, V217A, E225K, A268E, D399E

For assay [4], the target named is T4, GST-Co-NF-kB (Capsaspora owczarzaki, UniProt F1ARL5 200-546).
T4 sequence: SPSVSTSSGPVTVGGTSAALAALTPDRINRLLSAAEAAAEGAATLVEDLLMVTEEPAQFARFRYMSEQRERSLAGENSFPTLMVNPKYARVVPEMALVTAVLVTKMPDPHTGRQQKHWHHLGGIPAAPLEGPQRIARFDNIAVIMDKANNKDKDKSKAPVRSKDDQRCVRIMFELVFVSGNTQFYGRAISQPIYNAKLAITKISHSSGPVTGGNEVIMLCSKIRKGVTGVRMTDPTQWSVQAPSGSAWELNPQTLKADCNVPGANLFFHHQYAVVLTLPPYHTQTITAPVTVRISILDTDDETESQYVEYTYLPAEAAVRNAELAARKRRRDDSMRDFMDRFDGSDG

The target in assay [5] is T5, GST-Dm-Relish (Drosophila melanogaster, UniProt Q94527 99-473).
T5 sequence: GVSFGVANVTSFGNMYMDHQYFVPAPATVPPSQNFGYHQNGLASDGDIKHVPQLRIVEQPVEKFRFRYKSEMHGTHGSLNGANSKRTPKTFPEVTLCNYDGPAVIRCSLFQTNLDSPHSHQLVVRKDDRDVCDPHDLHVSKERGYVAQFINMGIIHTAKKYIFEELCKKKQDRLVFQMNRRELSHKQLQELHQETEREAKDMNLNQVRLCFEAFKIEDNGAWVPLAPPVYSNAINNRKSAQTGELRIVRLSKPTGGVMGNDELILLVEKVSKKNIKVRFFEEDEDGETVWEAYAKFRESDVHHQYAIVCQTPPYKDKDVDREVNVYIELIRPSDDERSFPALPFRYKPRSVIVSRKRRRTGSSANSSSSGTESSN

For assay [6], the target named is T6, GST-Aq-NF-kB (Amphimedon queenslandica, UniProt A9Y5G7 2-389).
T6 sequence: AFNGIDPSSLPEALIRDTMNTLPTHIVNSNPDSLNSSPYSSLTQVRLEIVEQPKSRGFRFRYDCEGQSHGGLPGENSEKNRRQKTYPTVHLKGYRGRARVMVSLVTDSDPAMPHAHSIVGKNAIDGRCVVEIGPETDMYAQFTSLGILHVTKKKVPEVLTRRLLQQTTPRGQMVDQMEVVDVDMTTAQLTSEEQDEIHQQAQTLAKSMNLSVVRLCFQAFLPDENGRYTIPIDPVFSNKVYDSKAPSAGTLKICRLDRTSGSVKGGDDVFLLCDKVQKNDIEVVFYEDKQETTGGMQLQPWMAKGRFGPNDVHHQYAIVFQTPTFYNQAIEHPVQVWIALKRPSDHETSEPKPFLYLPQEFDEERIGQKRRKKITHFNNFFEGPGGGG

The target in assay [7] is GST-Hu-p50 (Homo sapiens, UniProt P19838 7-356).
Sequence of GST-Hu-p50 (P19838 7-356): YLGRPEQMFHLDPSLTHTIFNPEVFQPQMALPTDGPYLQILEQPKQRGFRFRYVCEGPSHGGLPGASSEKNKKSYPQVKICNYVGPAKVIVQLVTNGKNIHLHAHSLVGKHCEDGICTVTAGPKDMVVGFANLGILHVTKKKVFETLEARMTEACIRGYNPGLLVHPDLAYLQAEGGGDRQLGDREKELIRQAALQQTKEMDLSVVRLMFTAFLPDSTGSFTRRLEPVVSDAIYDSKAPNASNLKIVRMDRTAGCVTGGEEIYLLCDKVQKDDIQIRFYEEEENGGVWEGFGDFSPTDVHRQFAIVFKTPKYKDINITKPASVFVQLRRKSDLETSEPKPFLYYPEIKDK

For “CCGATTAACATCAGAAATGTCCCTGATGTTAATCGGGTCTTGATTCGCTTGACGCTGCTG”, the binding signal in assay [1] came to 2.83 z-score; in assay [2], 4.85 z-score; in assay [3], 4.61 z-score; in assay [4] it was 1.29 z-score; in assay [5], 3.1 z-score; in assay [6], 4.94 z-score. Also, the binding signal in assay [7] amounted to 4.36 z-score.

In the case of “CCGATTAACATCAAAATTCCCGCTGATGTTAATCGGGTCTTGATTCGCTTGACGCTGCTG”, the binding signal in assay [1] is 4.49 z-score; in assay [2], 5.99 z-score; in assay [3] it was 5.62 z-score; in assay [4], 5.23 z-score; in assay [5] it was 5.76 z-score; in assay [6], 5.51 z-score. Further, the binding signal in assay [7] was determined as 4.41 z-score.

On to “CCGATTAACATCAGGGGATGAACTGATGTTAATCGGGTCTTGATTCGCTTGACGCTGCTG”, for which the binding signal is 2.44 z-score in assay [1]; 3.65 z-score in assay [2]; 4.24 z-score in assay [3]; 3.23 z-score in assay [4]; 7.62 z-score in assay [5]; 3.73 z-score in assay [6]. The sequence further yielded a binding signal in assay [7] of 2.94 z-score.

With “CCGATTAACATCACCCATTTCCCTGATGTTAATCGGGTCTTGATTCGCTTGACGCTGCTG”, the binding signal stood at 2.51 z-score in assay [1]; 3.07 z-score in assay [2]; 3.99 z-score in assay [3]; 3 z-score in assay [4]; 1.35 z-score in assay [5]; 2.52 z-score in assay [6]. Besides, in assay [7], the binding signal amounted to 2.57 z-score.

As for “CCGATTAACATCAGGGGAAACCCTGATGTTAATCGGGTCTTGATTCGCTTGACGCTGCTG”, the binding signal in assay [1] was found to be 10.2 z-score; in assay [2], 11.4 z-score; in assay [3], 10.8 z-score; in assay [4] it was 7.22 z-score; in assay [5], 10 z-score; in assay [6] it was 9.57 z-score. The same sequence showed a binding signal in assay [7] of 7.44 z-score.

Turning to “CCGATTAACATCAAGGGGATTTCTGATGTTAATCGGGTCTTGATTCGCTTGACGCTGCTG”, the binding signal worked out at 9.69 z-score in assay [1]; 10.8 z-score in assay [2]; 12.7 z-score in assay [3]; 2.79 z-score in assay [4]; 9.09 z-score in assay [5]; 7.73 z-score in assay [6]. In addition, the binding signal in assay [7] was found to be 7.98 z-score.

With “CCGATTAACATCAAATACTCCCCTGATGTTAATCGGGTCTTGATTCGCTTGACGCTGCTG”, the binding signal in assay [1] is 6.1 z-score; in assay [2] it was 5.48 z-score; in assay [3] it was 6.09 z-score; in assay [4], 6.89 z-score; in assay [5] it was 3.34 z-score; in assay [6], 5.29 z-score. Besides, the binding signal in assay [7] was determined as 4.01 z-score.

As to “CCGATTAACATCAGGAATATCCCTGATGTTAATCGGGTCTTGATTCGCTTGACGCTGCTG”, the binding signal in assay [1] turned out to be 2.84 z-score; in assay [2], 3.66 z-score; in assay [3] it was 2.12 z-score; in assay [4] it was 1.54 z-score; in assay [5] it was 2.78 z-score; in assay [6], 6.03 z-score. The binding signal in assay [7] was determined as 3.26 z-score.

For “CCGATTAACATCAAGGGGACTTCTGATGTTAATCGGGTCTTGATTCGCTTGACGCTGCTG”, the binding signal in assay [1] worked out at 7.92 z-score; in assay [2], 7.59 z-score; in assay [3] it was 7.54 z-score; in assay [4] it was 2.41 z-score; in assay [5], 7.45 z-score; in assay [6] it was 6.14 z-score. In assay [7], the binding signal came to 6.74 z-score.

As for “CCGATTAACATCAAGCATTCCCCTGATGTTAATCGGGTCTTGATTCGCTTGACGCTGCTG”, the binding signal in assay [1] was determined as 6.61 z-score; in assay [2], 7.73 z-score; in assay [3], 8.37 z-score; in assay [4], 5.48 z-score; in assay [5] it was 4.42 z-score; in assay [6], 5.38 z-score. In addition, the binding signal in assay [7] amounted to 5.38 z-score.

In the case of “CCGATTAACATCATGAATTCCCATGATGTTAATCGGGTCTTGATTCGCTTGACGCTGCTG”, the binding signal is 1.57 z-score in assay [1]; 3.03 z-score in assay [2]; 3.14 z-score in assay [3]; 2.17 z-score in assay [4]; 3.29 z-score in assay [5]; 2.61 z-score in assay [6]. The sequence further gave a binding signal in assay [7] of 2.73 z-score.

Regarding “CCGATTAACATCAACGTCCCCCCTGATGTTAATCGGGTCTTGATTCGCTTGACGCTGCTG”, the binding signal in assay [1] was 5.15 z-score; in assay [2], 3.81 z-score; in assay [3], 4.61 z-score; in assay [4] it was 5.29 z-score; in assay [5], 4.4 z-score; in assay [6], 4.66 z-score. Further, in assay [7], the binding signal came to 3.74 z-score.
